Pol iota inh: inhibitors of human DNA polymerase iota. Q9UNA4. Pol iota fluorescent replication assay, 10 min. Potency, µM (highest dose often 115 µM), without a hit: top-dose activity, negative = inhibition, hits mostly inhibitors. 1% of 390,000 active. AID 588590
Target sequence (Q9UNA4 whole entry, looked up): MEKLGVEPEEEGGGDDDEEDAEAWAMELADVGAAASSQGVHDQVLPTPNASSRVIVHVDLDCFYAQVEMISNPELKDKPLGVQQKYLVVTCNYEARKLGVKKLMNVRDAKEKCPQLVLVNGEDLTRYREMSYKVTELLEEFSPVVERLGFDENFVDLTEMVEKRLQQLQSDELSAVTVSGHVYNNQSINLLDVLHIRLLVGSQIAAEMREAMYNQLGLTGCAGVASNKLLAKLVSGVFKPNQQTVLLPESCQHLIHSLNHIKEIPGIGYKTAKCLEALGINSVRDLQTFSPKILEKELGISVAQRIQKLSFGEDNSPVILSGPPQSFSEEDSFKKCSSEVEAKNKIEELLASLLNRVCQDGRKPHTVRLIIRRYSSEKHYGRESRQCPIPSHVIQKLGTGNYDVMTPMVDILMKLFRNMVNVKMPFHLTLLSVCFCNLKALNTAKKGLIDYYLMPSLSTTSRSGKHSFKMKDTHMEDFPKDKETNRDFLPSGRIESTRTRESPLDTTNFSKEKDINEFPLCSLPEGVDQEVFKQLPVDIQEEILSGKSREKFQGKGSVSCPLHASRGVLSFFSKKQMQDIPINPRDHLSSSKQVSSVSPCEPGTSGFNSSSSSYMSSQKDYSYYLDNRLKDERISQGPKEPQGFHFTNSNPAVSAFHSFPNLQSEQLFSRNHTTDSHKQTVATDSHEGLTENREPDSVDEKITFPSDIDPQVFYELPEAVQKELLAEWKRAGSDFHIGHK
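Pol iota at 10 nM preincubated 15 min with compounds at room temperature; reaction started with fluorescent substrate, 50 nM final. Fluorescence read kinetically at 0 and 10 min; buffer-only wells as negative control.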
Pol kappa inh: DNA polymerase kappa (human) inhibition; Q9UBT6; purified Pol kappa, fluorescent DNA synthesis assay, 10 min; Potency, µM (top dose mostly 107 µM), for the others: at the top dose activity, negative = inhibition, hits mostly inhibitors; 0.53% of 400,000 active; also: % is scaled to controls: 0 for no effect and ±100 for the full control effect
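10 nM Pol kappa preincubated 15 min at room temperature with compounds, then reaction started with substrate at 50 nM final. Fluorescence read kinetically at 0 and 10 min; buffer-only wells served as negative control.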
WRN inhibitor: blocks human WRN helicase; WRN helicase unwinding, fluorescent forked duplex, kinetic; Potency, µM (highest dose often 114 µM), without a hit: at the highest dose activity change, negative = inhibition, usual class: inhibitors; 0.46% of 360,000 active; AID 651768; also: % is scaled to controls: 0 for no effect and ±100 for the full control effect; nearly all actives have a fitted effect of over 55% in size
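Kinetic fluorescence helicase assay: unwinding of a quenched forked DNA duplex (100 nM final) with 2 mM ATP final raises red fluorescence (525/598 nm). Compounds sat 15 min at room temperature with 20 nM WRN beforehand.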
POLB inh: blocks human DNA polymerase beta activity; P06746; Pol beta primer extension/strand displacement, fluorescence kinetic; Potency, µM (series often up to 114 µM), for the others: at the top dose activity change, negative = inhibition, most hits filed as inhibitors; 1.3% of 340,000 active; AID 485314; also: % is scaled to controls: 0 for no effect and ±100 for the full control effect
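Enzyme-only controls used 10 nM Pol beta; buffer lacking enzyme served as negative control. Compound preincubated 15 min, then 50 nM substrate added; 0 and 10 min reads at room temperature.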
FEN1 inh: inhibitors of human flap endonuclease 1 | Recombinant FEN1 flap cleavage, fluorescence, 15 min | Potency, µM (titrated, usually from 114 µM), inactives show at the top dose activity change, negative = inhibition, actives largely listed as inhibitors | AID 588795 | P39748 | 0.35% of 390,000 active; also: % is scaled to controls: 0 for no effect and ±100 for the full control effect; nearly all actives have a fitted effect of over 65% in size
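Read-out was taken twice, immediately and after 15 min, following addition of 50 nM substrate to 10 nM FEN1 that had sat with test compound for 15 min at room temperature. Curves came from a four-parameter Hill model.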
POLH inh: blocks human DNA polymerase eta activity | Potency, µM (doses to about 114 µM), inactives show top-dose activity change, negative = inhibition, hits mostly inhibitors | recombinant Pol eta, fluorescent DNA replication assay | 1.2% of 390,000 active; also: % is scaled to controls: 0 for no effect and ±100 for the full control effect
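Pol eta (10 nM) was preincubated with compounds for 15 min at room temperature, after which fluorescent replication substrate (50 nM final) was added to start the reaction. Fluorescence was read kinetically at 0 and 10 min.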
* = called active by the depositor; ? = inconclusive; . = not tested or not shown; [ ] = remark or other dose. Hits are enriched below; roughly 2.4% of the tested compounds scored in any of these assays. Calls follow the shape of the dose curve; as a rule, active = well fitted curve in the direction sought with a large enough effect; inconclusive = small, poorly fitted or top-dose-only effect, or another doubt; inactive = no such curve, though single readings can be large; an effect the other way counts as inactive or inconclusive. Potency is read from the fitted curve at half-maximal effect.

SMILES	Pol iota inh	Pol kappa inh	WRN inhibitor	POLB inh	FEN1 inh	POLH inh
Cc1ncc(C(O)c2ccc(N(C)C)cc2)n1Cc1ccccc1 (centres undefined)	.	.	4%	.	.	-2%
O=C(Nc1cccc(-c2cn3cccnc3n2)c1)c1ccc(Br)o1	79µM*	?	-8%[57.1 µM]	1%	-22%	-7%
CCC1CCCCN1C(=O)Cn1nc([N+](=O)[O-])c(Cl)c1C (centres undefined)	89µM*	?	-4%	35%	-1%	89µM*
CS(=O)(=O)N(CC(=O)NCC1CCCO1)c1cc(Cl)c(Cl)cc1Cl (centres undefined)	20%	-6%	11%	1%	-1%	-13%
CCN1CCN(c2cc(C)c3cc(NC(=O)c4cc(OC)c(OC)c(OC)c4)ccc3n2)CC1	-24%	-13%[60.1 µM]	.	?	-33%	?
COCCNC(=O)c1cc2cc3ccc(OC)cc3nc2o1	28%	-1%	-8%[57.1 µM]	9%	-13%	-14%
O=C(Nc1ccc(N2CCOCC2)cc1N1CCOCC1)c1ccc([N+](=O)[O-])cc1	25%	-11%	-19%	18%	6%	?
COCCCN1C(=O)C2C(C(=O)Nc3cc(C)cc(C)c3)C3C=CC2(O3)C1C(=O)NC1CCCCC1 (centres undefined)	13µM*	-40%	?	18%	-5%	22µM*
O=C(NNC(=O)C1[C@H]2CCCC[C@@H]12)c1ccc(=O)oc1 (some centres undefined)	22µM*	?	-2%[11.6 µM]	79µM*	10%	?
O=C(O)CCc1ccc(-c2ccc(Br)cc2)n1CC(=O)O	?	-23%	-12%[57.1 µM]	35µM*	0%	?
Cc1ccc(/C=[N+](\[O-])c2ccc(N(C)C)cc2)c2nsnc12	50µM*	-16%	-5%[11.6 µM]	?	?	-1%
C[C@@H]1OC(OC2CC[C@@]3(C)C(CC[C@@]4(C)C3CC=C3C5CC(C)(C)CC[C@]5(C(=O)OC5OCC(O)[C@@H](O)[C@@H]5OC5O[C@@H](C)[C@H](O[C@H]6OC(CO)C(O)C(O)C6O)C(O)C5O)C(O)C[C@@]34C)C2(C)C)C(O)C(O)[C@H]1OC1OCC(O)C(O)[C@H]1O (some centres undefined)	.	25µM*	.	.	.	.
O=C(Nc1cccnc1)c1cccc(S(=O)(=O)N2CCCCC2)c1	64%	-1%	-12%	4%	-6%	-22%
Cc1cc(=O)n2[nH]c(-c3ccc(F)cc3)cc2n1	10%	-10%	-8%	4%	-2%	-2%
Cn1cccc1/C=N/NC(=O)c1cc2ccccc2cc1O	-10%	-6%	-29%	0%	-7%	-22%
Cc1nn(-c2ccccc2)c(C)c1/C=N/NC(=O)c1cc(-c2ccc(Cl)s2)[nH]n1	-6%	-21%	0%	-1%	-9%	-3%
CCOc1cc(/C=N/Nc2nnc(C)n2N)ccc1OC(C)=O	2.8µM*	-25%	-4%	?	6%	-16%
Cc1ccc(NC(=O)N/C=C/c2ccco2)c(C)c1	?	?	-23%[57.1 µM]	?	?	79µM*
C[C@@H]1O[C@@H](O[C@H]2[C@H](O)[C@@H](O)[C@H](Oc3c(-c4ccc(O)c(O)c4)oc4cc(O)cc(O)c4c3=O)O[C@@H]2CO)[C@H](O)[C@H](O)[C@H]1O	?	?	-16%	.	?	?
O=C(O)CCC(=O)N1CCc2cc(S(=O)(=O)N3CCN(c4ccc(F)cc4)CC3)ccc21	?	-8%	2%	22µM*	2%	-4%
CCCn1ncc(CN2CCN(CCc3ccccc3)C(CCO)C2)c1C (centres undefined)	14%	3%[60.1 µM]	-1%	?	-8%	-9%
O=C(/C=C/c1ccc(Br)cc1)c1ccc(NC(=O)c2ccco2)cc1	?	?	-7%	7.1µM*	-14%	?
CC(C)=CCc1c(O)ccc2c1OC(c1ccc(O)c(O)c1)CC2=O (centres undefined)	-30%	-14%	-7%	?	-21%	-15%
Cc1ccc(C)c(NC(=O)C2CCN(c3cc(C)nc4c(-c5ccc(Cl)cc5)c(C)nn34)CC2)c1	32%	-11%	.	-17%	-5%	-18%
CCc1cc2c(=O)n(Cc3ccco3)c(SCC(=O)N(C)C3CCS(=O)(=O)C3)nc2s1 (centres undefined)	?	?	-13%	20µM*	0%	-10%
Cc1ccc(-n2c(C)cc(C(=O)OCC(=O)N3CCOCC3)c2C)cc1	85%	-5%	-7%	.	-3%	-21%
CCc1nnc(N/N=C/c2cccs2)n1N	22µM*	-10%	0%[11.6 µM]	34%	-13%	-11%
